According to the supplement of paper PMC8975748:
Where a name gives a salt, the structure may show the parent alone. ± gives the standard deviation of the averaged measurements.

Tests used:
[1] = test system: Saccharomyces cerevisiae BY4741 SeMeCo community; assay: mean cell size (pixel area) (pixels); higher = larger cells; conditions: 10 µM; 24 h; SM minimal medium
Summary of the method: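 Mean cell pixel area per well was measured in a four-plasmid fluorescent community of Saccharomyces cerevisiae BY4741, where every plasmid complements one auxotrophy and carries a fluorescent marker. Cells from an overnight preculture at OD600 = 1.0 were diluted to OD600 = 0.3 and dispensed at 70 µl into 384-well plates acoustically predosed with drug to a final 10 µM in SM medium. Incubation lasted 24 h, followed by paraformaldehyde fixation, automated confocal imaging and analysis in Harmony. Reported figures are averaged over 3 replicates. Same SeMeCo high-content imaging drug screen: Selleck FDA-approved drugs at 10 µM, 24 h in SM medium, 384-well plates, 3 replicates.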

[2] = test system: Saccharomyces cerevisiae BY4741 SeMeCo community; assay: z-score of prototroph abundance vs DMSO median; higher = larger share of this subpopulation than in DMSO controls; conditions: 10 µM; 24 h; SM minimal medium; subpopulation (auxotrophy): Prototroph
Summary of the method: (§1)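 Subpopulation abundance was reported as a z-score against the median of vehicle wells. The Saccharomyces cerevisiae BY4741 community, carrying four plasmids that each restored one auxotrophy and encoded a distinct fluorescent protein, was grown 24 h in minimal SM medium in 384-well plates holding library drugs at 10 µM final. Cells were paraformaldehyde-fixed and imaged by automated confocal microscopy, with single-auxotroph fluorescent strains used for thresholds and autofluorescence correction.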

[3] = test system: Saccharomyces cerevisiae BY4741 SeMeCo community; assay: z-score of subpopulation abundance vs DMSO median, subpopulation auxotrophic for M; higher = larger share of this subpopulation than in DMSO controls; conditions: 10 µM; 24 h; SM minimal medium; subpopulation (auxotrophy): M
Summary of the method: as §1

[4] = test system: Saccharomyces cerevisiae BY4741 SeMeCo community; assay: z-score of subpopulation abundance vs DMSO median, subpopulation auxotrophic for U; higher = larger share of this subpopulation than in DMSO controls; conditions: 10 µM; 24 h; SM minimal medium; subpopulation (auxotrophy): U
Summary of the method: as §1

[5] = test system: Saccharomyces cerevisiae BY4741 SeMeCo community; assay: z-score of subpopulation abundance vs DMSO median, subpopulation auxotrophic for H; higher = larger share of this subpopulation than in DMSO controls; conditions: 10 µM; 24 h; SM minimal medium; subpopulation (auxotrophy): H
Summary of the method: as §1

[6] = test system: Saccharomyces cerevisiae BY4741 SeMeCo community; assay: z-score of subpopulation abundance vs DMSO median, subpopulation auxotrophic for LU; higher = larger share of this subpopulation than in DMSO controls; conditions: 10 µM; 24 h; SM minimal medium; subpopulation (auxotrophy): LU
Summary of the method: as §1

[7] = test system: Saccharomyces cerevisiae BY4741 SeMeCo community; assay: z-score of subpopulation abundance vs DMSO median, subpopulation auxotrophic for LM; higher = larger share of this subpopulation than in DMSO controls; conditions: 10 µM; 24 h; SM minimal medium; subpopulation (auxotrophy): LM
Summary of the method: as §1

[8] = test system: Saccharomyces cerevisiae BY4741 SeMeCo community; assay: z-score of subpopulation abundance vs DMSO median, subpopulation auxotrophic for HM; higher = larger share of this subpopulation than in DMSO controls; conditions: 10 µM; 24 h; SM minimal medium; subpopulation (auxotrophy): HM
Summary of the method: as §1

[9] = test system: Saccharomyces cerevisiae BY4741 SeMeCo community; assay: z-score of subpopulation abundance vs DMSO median, subpopulation auxotrophic for HU; higher = larger share of this subpopulation than in DMSO controls; conditions: 10 µM; 24 h; SM minimal medium; subpopulation (auxotrophy): HU
Summary of the method: as §1

[10] = test system: Saccharomyces cerevisiae BY4741 SeMeCo community; assay: z-score of subpopulation abundance vs DMSO median, subpopulation auxotrophic for UM; higher = larger share of this subpopulation than in DMSO controls; conditions: 10 µM; 24 h; SM minimal medium; subpopulation (auxotrophy): UM
Summary of the method: as §1

[11] = test system: Saccharomyces cerevisiae BY4741 SeMeCo community; assay: z-score of subpopulation abundance vs DMSO median, subpopulation auxotrophic for HL; higher = larger share of this subpopulation than in DMSO controls; conditions: 10 µM; 24 h; SM minimal medium; subpopulation (auxotrophy): HL
Summary of the method: as §1

[12] = test system: Saccharomyces cerevisiae BY4741 SeMeCo community; assay: z-score of subpopulation abundance vs DMSO median, subpopulation auxotrophic for HLU; higher = larger share of this subpopulation than in DMSO controls; conditions: 10 µM; 24 h; SM minimal medium; subpopulation (auxotrophy): HLU
Summary of the method: as §1

[13] = test system: Saccharomyces cerevisiae BY4741 SeMeCo community; assay: z-score of subpopulation abundance vs DMSO median, subpopulation auxotrophic for HLM; higher = larger share of this subpopulation than in DMSO controls; conditions: 10 µM; 24 h; SM minimal medium; subpopulation (auxotrophy): HLM
Summary of the method: as §1

[14] = test system: Saccharomyces cerevisiae BY4741 SeMeCo community; assay: z-score of subpopulation abundance vs DMSO median, subpopulation auxotrophic for HUM; higher = larger share of this subpopulation than in DMSO controls; conditions: 10 µM; 24 h; SM minimal medium; subpopulation (auxotrophy): HUM
Summary of the method: as §1

[15] = test system: Saccharomyces cerevisiae BY4741 SeMeCo community; assay: z-score of subpopulation abundance vs DMSO median, subpopulation auxotrophic for LUM; higher = larger share of this subpopulation than in DMSO controls; conditions: 10 µM; 24 h; SM minimal medium; subpopulation (auxotrophy): LUM
Summary of the method: as §1

[16] = test system: Saccharomyces cerevisiae BY4741 SeMeCo community; assay: z-score of subpopulation abundance vs DMSO median, subpopulation auxotrophic for HLUM; higher = larger share of this subpopulation than in DMSO controls; conditions: 10 µM; 24 h; SM minimal medium; subpopulation (auxotrophy): HLUM
Summary of the method: as §1

[17] = test system: Saccharomyces cerevisiae BY4741 SeMeCo community; assay: z-score of subpopulation abundance vs DMSO median, subpopulation auxotrophic for L; higher = larger share of this subpopulation than in DMSO controls; conditions: 10 µM; 24 h; SM minimal medium; subpopulation (auxotrophy): L
Summary of the method: as §1

| Compound | mean cell size [1] | z-score of prototroph abundance [2] | z-score of subpopulation abundance [3] | z-score of subpopulation abundance [4] | z-score of subpopulation abundance [5] | z-score of subpopulation abundance [6] | z-score of subpopulation abundance [7] | z-score of subpopulation abundance [8] | z-score of subpopulation abundance [9] | z-score of subpopulation abundance [10] | z-score of subpopulation abundance [11] | z-score of subpopulation abundance [12] | z-score of subpopulation abundance [13] | z-score of subpopulation abundance [14] | z-score of subpopulation abundance [15] | z-score of subpopulation abundance [16] | z-score of subpopulation abundance [17] |
| --- | --- | --- | --- | --- | --- | --- | --- | --- | --- | --- | --- | --- | --- | --- | --- | --- | --- |
| O=c1ccc2ccc(OCCCCN3CCN(c4cccc5sccc45)CC3)cc2[nH]1 [Brexpiprazole] | 12.35 ± 0.092 | -0.62 | 0.05 | 0.84 | 0.96 | 0.27 | 0.35 | 0.35 | 1.54 | 1.41 | -0.02 | -0.45 | -0.13 | 0.25 | 1.05 | -0.98 |  |
| C=C[C@H]1CN2CC[C@H]1C[C@H]2[C@H](O)c1ccnc2ccc(OC)cc12 [Quinine HCl Dihydrate] |  | -0.12 | 0.59 |  |  | -0.08 | -0.52 | -0.08 | 0.2 | 1.09 | -0.28 | -0.42 |  | 0.21 | 0.52 | 0.6 | -0.67 |
| NC[C@@H]1O[C@H](O[C@H]2[C@@H](O)[C@H](O[C@@H]3[C@@H](O)[C@H](N)C[C@H](N)[C@H]3O[C@H]3O[C@H](CN)[C@@H](O)[C@H](O)[C@H]3N)O[C@@H]2CO)[C@H](N)[C@@H](O)[C@@H]1O [Neomycin sulfate] |  | 0.99 | -0.79 | 0.07 | 0.56 | 0.11 | -0.12 | -1.14 |  | -1.35 | -0.31 | -0.36 |  | -1.64 | -0.31 | 0.16 | 0.21 |
| Oc1ccc(Cl)c2cccnc12 [Cloxiquine] | 14.28 ± 0.12 |  | 5.82 | -1.71 |  | 6.41 |  | 26.6 |  |  | 17.4 | 17.6 |  | 14.5 | 22.1 | 43.7 | -1.33 |
| CCC1(c2ccccc2)C(=O)NCNC1=O [Primidone] |  | 0.08 | 0.8 | -0.16 | -0.52 | -0.48 |  | 0.36 | 0.35 |  | -0.36 | -0.29 |  | 0.42 |  | 0.15 | -0.17 |
| Cc1onc(-c2ccccc2)c1-c1ccc(S(N)(=O)=O)cc1 [Valdecoxib] | 12.3 ± 0.17 | 1 | -0.21 | -0.55 | -0.55 | -0.06 | 0.09 | -0.77 | -0.23 | -0.64 |  | -0.52 |  |  | -0.21 | -0.56 | 0.01 |
| Nc1ccc(/N=N/c2ccccc2)c(N)n1 [Phenazopyridine HCl] | 12.5 ± 0.25 | 2.41 | 0.28 | -2.82 | 1.88 | -2.56 | 0.47 |  | -2.46 |  | 0.92 | -1.56 |  |  | -1.8 | -0.54 | 0.42 |
| Oc1c(Cl)cc(Cl)c2cccnc12 [Chloroxine] |  | -16.8 | 3.4 | -1.29 |  | 11.5 | 10.6 | 28.2 |  | 1.02 | 21.7 | 33.8 |  |  | 17.1 | 32.5 | -0.75 |
| CC/C=C(\C(=O)N[C@@H]1C(=O)N2C(C(=O)OCOC(=O)C(C)(C)C)=C(COC(N)=O)CS[C@H]12)c1csc(N)n1 [Cefcapene Pivoxil Hydrochloride] | 12.3 ± 0.31 |  | 0.11 | 0.38 | 1.15 | 0.9 | 0.55 | 1.27 | 1 | 0.67 |  | -0.22 |  |  | 0.63 | 0.1 | 0.38 |
| CC(C)c1c(C(=O)Nc2ccccc2)c(-c2ccccc2)c(-c2ccc(F)cc2)n1CC[C@@H](O)C[C@@H](O)CC(=O)O [Atorvastatin] |  |  | -2.26 | 0.32 |  | 1.58 | -0.19 | 2.44 |  |  | 5.39 | 1.73 |  |  | 0.92 | 0.49 | 1.5 |
| CCNC(=O)[C@@H]1CCCN1C(=O)[C@H](CCCNC(=N)N)NC(=O)[C@H](CC(C)C)NC(=O)[C@@H](CC(C)C)NC(=O)[C@H](Cc1ccc(O)cc1)NC(=O)[C@H](CO)NC(=O)[C@H](Cc1c[nH]c2ccccc12)NC(=O)[C@H](Cc1c[nH]cn1)NC(=O)[C@@H]1CCC(=O)N1 [Leuprolide Acetate] | 12.5 ± 0.15 | -0.62 | 0.38 | 0.31 | 0.67 | -0.03 | 0.63 | 0.95 | 1.03 | 0.23 | 0.14 | 0.54 | 0.28 | 0.45 | 0.35 | 0.75 |  |
| CCOc1cc(N)c([N+](=O)[O-])cc1C(=O)NC1CCN(CC2CC=CCC2)CC1 (stereo not given) [Cinitapride Hydrogen Tartrate] |  | -1.19 | 0.87 | 1.07 |  | 0.88 | 0.4 | 0.24 | 0.74 | 1.35 | -0.01 | 0.47 |  | 1.26 | 0.94 | 0.5 | -0.2 |
| Nc1ccc(S(=O)(=O)NC(=O)c2ccccc2)cc1 [Sulfabenzamide] | 12.5 ± 0.4 |  | -0.05 | -0.51 | -0.19 | -0.03 |  | -0.23 | -0.03 | -1.04 |  | 0.61 |  | -1.03 | -0.19 | 0.15 | -0.13 |
| COC1C(O)CC(=O)OC(C)CC=CC=CC(OC2CCC(N(C)C)C(C)O2)C(C)CC(CC=O)C1OC1OC(C)C(OC2CC(C)(O)C(O)C(C)O2)C(N(C)C)C1O (stereo not given) [Spiramycin] |  | 0.08 | -0.36 | 0.01 | -0.16 | -0.46 | -0.48 | -0.27 | 0.31 | 0.4 | 0.65 | -0.77 | 0.43 | -0.02 |  | 0.17 |  |
| O=C(NCCO[N+](=O)[O-])c1cccnc1 [Nicorandil] |  | 0.69 | -0.48 | -0.31 | -0.28 | 0.21 | -0.01 | -0.61 | -0.39 | -0.61 | -0.84 | 0.08 | -0.83 | -0.48 | -0.44 | -0.37 |  |
